HEK293 tox: HEK 293 cell cytotoxicity | HEK 293 viability, ATP luminescence (CellTiter-Glo), 48-72 h | Potency, µM (series often up to 115 µM), inactives show at the highest dose activity change, negative = cytotoxicity, actives largely listed as inhibitors | 6.6% of 94,000 active; also: nearly all actives have a fitted effect of over 60% in size
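HEK 293 cells at 250 cells/well were exposed to compounds by pintool transfer for 48 or 72 hr at 37 degree Celsius, 5% CO2. Viability was read as ATP-coupled luminescence with CellTiter-Glo after 10 min at room temperature.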
3T3 cytotox: kills NIH 3T3 cells; NIH 3T3 viability, CellTiter-Glo ATP luminescence, 48-72 h; Potency, µM (titrated, usually from 96.7 µM), inactives show top-dose activity change, negative = cytotoxicity, actives largely listed as inhibitors; 4.3% of 94,000 active; AID 1345082; also: nearly all actives have a fitted effect of over 55% in size
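ATP-dependent luminescence (CellTiter-Glo) served as the viability signal for NIH 3T3 cells treated with compound for 48 or 72 hr at 37 °C.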
Luciferase inh: blocks purified firefly luciferase enzyme activity | P08659 | purified P. pyralis luciferase, luminescence, biochemical | Potency, µM (titrated, usually from 115 µM), most hits filed as inhibitors | 2.5% of 76,000 active; also: nearly all actives have a fitted effect of over 65% in size
Target sequence (P08659 whole entry, looked up): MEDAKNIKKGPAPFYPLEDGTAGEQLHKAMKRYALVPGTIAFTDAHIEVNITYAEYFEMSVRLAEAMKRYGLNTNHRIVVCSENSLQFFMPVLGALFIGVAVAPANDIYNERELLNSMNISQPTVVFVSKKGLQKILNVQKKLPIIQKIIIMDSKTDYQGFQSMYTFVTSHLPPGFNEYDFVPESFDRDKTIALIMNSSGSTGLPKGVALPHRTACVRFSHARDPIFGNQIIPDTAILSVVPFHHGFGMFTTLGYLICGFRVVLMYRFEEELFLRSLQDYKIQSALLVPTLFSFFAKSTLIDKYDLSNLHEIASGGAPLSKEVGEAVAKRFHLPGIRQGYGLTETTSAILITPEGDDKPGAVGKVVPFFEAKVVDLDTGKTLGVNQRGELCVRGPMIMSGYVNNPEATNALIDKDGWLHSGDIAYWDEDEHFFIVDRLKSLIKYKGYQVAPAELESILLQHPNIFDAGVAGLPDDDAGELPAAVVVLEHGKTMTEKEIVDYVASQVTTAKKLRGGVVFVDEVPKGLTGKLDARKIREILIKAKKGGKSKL
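Inhibitors were tested against purified firefly luciferase in a biochemical, low-substrate format (both substrates at 10uM) and luminescence measured with a CCD imager.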
hNpr1 antagonist: blocks ANP-stimulated signaling of human Npr1 receptor; HEK293 hNpr1 GloSensor cGMP, ANP-stimulated luminescence; Potency, µM (series often up to 46.3 µM), without a hit: top-dose activity change, negative = inhibition, most hits filed as inhibitors; 1.6% of 76,000 active; AID 1347048; calls by dose curve; also: nearly all actives have a fitted effect of over 60% in size
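Compound pre-incubated 30 min at room temperature on GloSensor-loaded HEK293 cells stably carrying hNpr1 and the pGS-40F cGMP biosensor. Stimulation uses hNppA at 0.1 nM final; luminescence is taken at baseline and 20 min post-agonist.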
Numbers without * were called inactive; [ ] = dose if it differs, or a comment. Only some compounds are listed: those with a hit (about 11% of all), similar ones and a draw of the others. Unless noted, calls follow the shape of the dose curve; as a rule, active = well fitted curve in the direction sought with a large enough effect; inconclusive = small, poorly fitted or top-dose-only effect, or another doubt; inactive = no such curve, though single readings can be large; an effect the other way counts as inactive or inconclusive. % is scaled to controls: 0 for no effect and ±100 for the full control effect; potency is read from the fitted curve at half-maximal effect.

Results for CN(Cc1ccc(F)cc1)c1ccc2ncc(Nc3cccc(N[S+](C)(=O)[O-])c3)n2n1 ?
HEK293 tox: 35µM*; 3T3 cytotox: 32µM*; Luciferase inh: inactive; hNpr1 antagonist: inconclusive

What do the screens show for `O=C1CCC2(C(=O)N3CCN(c4ccccn4)CC3)CCC=C2N1C1CCCC1` (stereo not given)?
HEK293 tox: inconclusive; 3T3 cytotox: -29%

Results for Cn1ncc2c(C(=O)Nc3cccnc3)cc(-c3ccccc3C(F)(F)F)nc21 ?
HEK293 tox: inactive; 3T3 cytotox: inactive

How did COc1ccccc1-c1cnc2n[nH]c(-c3ccccc3)c2n1 do in these assays?
HEK293 tox: inconclusive; 3T3 cytotox: 79µM*; Luciferase inh: inactive; hNpr1 antagonist: -17%[70.6 µM]

What do the screens show for `Cc1cccc(-c2nc3cc(C(=O)NCCN4CCOCC4)ccc3o2)n1`?
HEK293 tox: -6%[172 µM]; 3T3 cytotox: -18%[138 µM]

What do the screens show for `O=C(Cc1cccc(Cl)c1)NC1CCN(Cc2cccc(-c3ccc(F)c(F)c3)c2)CC1`?
HEK293 tox: 20µM*; 3T3 cytotox: 16µM*

How did O=C(NCCc1ccccc1)C1CCCN(Cc2cccc(-c3ccsc3)c2)C1 (stereo not given) do in these assays?
HEK293 tox: inconclusive; 3T3 cytotox: 40µM*

How did Cc1nn(C)c(=O)n1C1CCN(C(=O)c2ccco2)CC1 do in these assays?
HEK293 tox: -12%; 3T3 cytotox: -20%

Results for COc1ncc(-c2cnc3[nH]cc(CC(=O)N4CCOCC4)c3c2)cn1 ?
HEK293 tox: -18%[172 µM]; 3T3 cytotox: 79µM*; Luciferase inh: inactive; hNpr1 antagonist: 4%[70.6 µM]

How did COc1ccc(-c2nc(C)nc3c2CN(C(=O)C2CC2)CC3)cc1 do in these assays?
HEK293 tox: -11%[172 µM]; 3T3 cytotox: -16%[138 µM]

What do the screens show for `COc1cccc(-c2ccc(C(=O)N3CCC(NC(=O)C(C)(C)C)CC3)cc2)c1`?
HEK293 tox: inconclusive; 3T3 cytotox: 40µM*

How did O=C(C1CC1)N1CCC(Cc2nc(-c3ccc(F)cc3)no2)CC1 do in these assays?
HEK293 tox: inconclusive; 3T3 cytotox: inconclusive; Luciferase inh: inactive; hNpr1 antagonist: inconclusive

What do the screens show for `COc1ccc(Cn2c(=O)c(C(=O)N3CCN([S+](C)(=O)[O-])CC3)nc3cccnc32)cc1`?
HEK293 tox: inactive; 3T3 cytotox: -13%

What do the screens show for `O=C(c1cn[nH]c1-c1ccc(F)cc1)N1CCC(OCCOc2ccccc2)CC1`?
HEK293 tox: 50µM*; 3T3 cytotox: inconclusive

Results for COc1ccccc1-c1cnc(NC(=O)c2ccc(F)c(Cl)c2)c2c1CCO2 ?
HEK293 tox: inconclusive; 3T3 cytotox: inconclusive; Luciferase inh: 18µM*; hNpr1 antagonist: -25%[70.6 µM]

Results for CCN1c2cc(C(=O)Nc3ccc(Cl)c(F)c3)ccc2C(=O)N2CCCCC21 (stereo not given) ?
HEK293 tox: 35µM*; 3T3 cytotox: inconclusive; Luciferase inh: inactive; hNpr1 antagonist: -14%

Results for O=C1NC(=NC2CCCC2)C2(CCN(Cc3ccccc3)C2)N1c1cccnc1 (stereo not given) ?
HEK293 tox: 0%; 3T3 cytotox: inconclusive

Results for Cc1nn(-c2ccccc2)c(C)c1[C@@H]1C=C[C@@H](NCc2cccc(C#N)c2)C1 ?
HEK293 tox: 63µM*; 3T3 cytotox: inconclusive; Luciferase inh: inactive; hNpr1 antagonist: -13%[70.6 µM]

Results for CC1(C)[C@H](Cc2cc(COc3ccccc3)on2)C[C@@H]1NC1CCOCC1 ?
HEK293 tox: inconclusive; 3T3 cytotox: inconclusive; Luciferase inh: inactive; hNpr1 antagonist: 4%[70.6 µM]

How did COCCn1ccc2c(C3=CCOCC3)nc(-c3ccc4c(c3)CNC4=O)cc21 do in these assays?
HEK293 tox: inconclusive; 3T3 cytotox: inconclusive; Luciferase inh: inconclusive; hNpr1 antagonist: -1%[70.6 µM]

Results for CN(C)C(=O)c1ccc2oc(-c3ccncc3Cl)nc2c1 ?
HEK293 tox: 4%; 3T3 cytotox: -4%

How did COc1ccc(-c2nc3c(c(-c4ccccc4)n2)CN(C(=O)c2ccccc2)CC3)cc1 do in these assays?
HEK293 tox: inconclusive; 3T3 cytotox: inconclusive; Luciferase inh: inactive; hNpr1 antagonist: 13%

How did Cc1ccc2nc(CO[C@H]3CN(C(=O)C4CC4)C[C@H]3F)[nH]c2c1 do in these assays?
HEK293 tox: -8%[172 µM]; 3T3 cytotox: -16%[138 µM]; Luciferase inh: 28µM*; hNpr1 antagonist: -15%[70.6 µM]

Results for Cn1ncc2c(C(=O)NCc3cccc(C(F)(F)F)c3)cc(-c3ccc(C(F)(F)F)cc3)nc21 ?
HEK293 tox: -7%; 3T3 cytotox: -2%

How did CN1CCN(C(=O)c2cc(-c3cccc(C(F)(F)F)c3)nc3c2cnn3C)CC1 do in these assays?
HEK293 tox: inconclusive; 3T3 cytotox: 32µM*

Results for C=CCC1(CO)CCCN(C(=O)c2cccc(N3CCNC3=O)c2)C1 (stereo not given) ?
HEK293 tox: -13%; 3T3 cytotox: -1%; Luciferase inh: inactive; hNpr1 antagonist: -1%

What do the screens show for `COc1ccccc1-c1csc(CN2CC(C)(NC(=O)C3CC3)C2)n1`?
HEK293 tox: inconclusive; 3T3 cytotox: -26%[138 µM]; Luciferase inh: inactive; hNpr1 antagonist: -1%[70.6 µM]

Results for COc1ccc(Nc2ccnc(N3CCC(NC(=O)c4ccccc4C)CC3)n2)cc1 ?
HEK293 tox: 40µM*; 3T3 cytotox: 40µM*

How did NC(=O)COc1ccc(C(=O)N[C@@H]2CN(Cc3ccccn3)CCC[C@H]2O)cc1 do in these assays?
HEK293 tox: inconclusive; 3T3 cytotox: inconclusive; Luciferase inh: inactive; hNpr1 antagonist: 4%[70.6 µM]

What do the screens show for `O=C1COc2ccc(NCc3cccs3)nc2CN1Cc1ccc(F)cc1`?
HEK293 tox: inconclusive; 3T3 cytotox: inconclusive; Luciferase inh: inactive; hNpr1 antagonist: inconclusive

What do the screens show for `Cc1nc2c(c(-c3ccc(Cl)cc3)n1)CN([S+](=O)([O-])c1ccccc1)CC2`?
HEK293 tox: 5%; 3T3 cytotox: inconclusive; Luciferase inh: inactive; hNpr1 antagonist: -4%

What do the screens show for `COc1ccccc1-c1cccc(CN2CCCC(C(=O)N3CCCCC3)C2)c1` (stereo not given)?
HEK293 tox: 79µM*; 3T3 cytotox: inconclusive

Results for CN1CC2(CCN(C(=O)Cc3c[nH]c4ccccc34)CC2)CC1C(=O)N1CCOCC1 (stereo not given) ?
HEK293 tox: -2%; 3T3 cytotox: -3%; Luciferase inh: inactive; hNpr1 antagonist: -2%

Results for O=C(c1ccc(Cl)cc1)N1CCOCC2(C1)CN([S+](=O)([O-])c1ccccc1)C2 ?
HEK293 tox: inconclusive; 3T3 cytotox: 50µM*; Luciferase inh: inactive; hNpr1 antagonist: 1%[70.6 µM]

How did Cn1c(=O)c2c(ncn2CC(=O)N2CCC(CCOc3ccc(F)cc3)C2)n(C)c1=O (stereo not given) do in these assays?
HEK293 tox: 89µM*; 3T3 cytotox: -24%; Luciferase inh: inactive; hNpr1 antagonist: -30%

What do the screens show for `O=C(NC1CCCCCCC1)C1CCN(C(=O)c2ncn3c2COC(c2ccccc2)C3)CC1` (stereo not given)?
HEK293 tox: 6%; 3T3 cytotox: 1%; Luciferase inh: 18µM*; hNpr1 antagonist: -22%

Screens (PubChem BioAssay)
